Measurements published in PubChem BioAssay (Tox21).
Inconclusive results are not listed. A call without a number means that no potency is given here. Activity calls are given as the source filed them. Calls come from the whole dose curve.

Experiment: Nuclear factor erythroid 2-related factor 2/antioxidant responsive element (Nrf2/ARE) small molecule agonists: luciferase reporter gene qHTS assay in human keratinocytes (AID 1919969); note: nearly all actives have a fitted effect of over 35% in size
Details: KeratinoSens HaCaT ARE-luciferase, luminescence, 24 h; series mostly up to 92.4 µM
Text: National Center for Advancing Translational Sciences [NCATS]
Division of Preclinical Innovation [DPI]
U.S. Environmental Protection Agency [EPA]
National Institutes of Environmental Health Sciences [NIEHS]
National Toxicology Program [NTP]
U.S. Food and Drug Administration [FDA]
Oxidative stress has been implicated in the pathogenesis of a variety of diseases ranging from cancer to neurodegeneration. The antioxidant response element (ARE) signaling pathway plays an important role in the amelioration of oxidative stress. The KeratinoSens (Givaudan, Switzerland) is an in vitro test method which quantifies luciferase induction as a measure of activation of Keap1-Nrf2-antioxidationt/electrophile response element (ARE) dependant pathway in HaCaT human keratinocytes stably transfected with a selectable plasmid. The KeratinoSens assay is a cell-based assay with a reporter cell line to detect potential skin sensitizers by their ability to induce the Nrf2/ARE-response. The activation of the report gene under culture conditions can be detected by ONE-Glo Luciferase Assay System (Promega, Madison, WI). This cell line has been used to screen the Tox21 10K compound library to identify agonists that induce oxidative stress. The cytotoxicity of the Tox21 compound library against the KS-ARE cell line was tested in parallel by measuring the cell viability using CellTiter- Fluor assay system (Promega, Madison, WI) in the same wells.
HaCaT derived cell line KeratinoSens were dispensed at 1,500 cells/5uL/well in 1536-well white wall/solid bottom plates using a Multidrop Combi (ThermoFisher Scientific, Waltham, MA) dispenser. After the assay plates were incubated at 37 C/5% CO2 for 5 h, 23 nL of compounds dissolved in DMSO, positive controls or DMSO only was transferred to the assay plate by a pintool workstation (Kalypsys, San Diego, CA). The plates were incubated at 37 C/5% CO2 for 23 h, followed by addition of 1uL/well of CellTiter-Fluor reagent into the assay plates using a Flying Reagent Dispenser (Aurora Discovery, San Diego, CA) for cell viability readout that measures cytotoxicity. After 1 h incubation at 37 C/5% CO2 the fluorescence intensity was measured using a ViewLux (PerkinElmer, Shelton, CT) plate reader. Then 4uL/well of One-Glo were added using a Flying Reagent Dispenser. After the plates were incubated at room temperature for 30 min, the luminescence intensity in the assay plates was measured using ViewLux plate reader.
Potency is the fitted concentration of half-maximal effect.

| SMILES | Potency |
| --- | --- |
| CCCCCOC(=O)CCC | inactive |
| CN(C(=O)CCCOc1ccc2[nH]c(=O)ccc2c1)C1CCCCC1 | inactive |
| CCc1nccnc1C | inactive |
| CO[C@@H]1COCC[C@@H]1N[C@@H]1CC[C@@](C(=O)N2CCc3ncc(C(F)(F)F)cc3C2)(C(C)C)C1 | inactive |
| Cc1ccsc1C(=CCCN1CCC[C@@H](C(=O)O)C1)c1sccc1C | inactive |
| Nc1nc(N)c(-c2ccccc2)s1 | inactive |
| CC(C)(C(=O)c1cccnc1)c1cccnc1 | inactive |
| CCCCCc1ccco1 | 44.7 µM (active) |
| O=C(O)Cn1c(C(=O)Nc2nc(-c3ccccc3Cl)cs2)cc2ccccc21 | 15 µM (active) |
| OCCNCc1ccccc1 | 68.6 µM (active) |
| CC(CC(C#N)(c1ccccc1)C(C)C)N(C)C (stereo not given) | inactive |
| CCC(C)C(=O)OC (stereo not given) | inactive |
| N#Cc1cscn1 | inactive |
| CSc1cnc(C)cn1 | inactive |
| Cc1nnc(C(=O)NC(C)(C)c2nc(C(=O)NCc3ccc(F)cc3)c(O)c(=O)n2C)o1 | inactive |
| CC(CN1CC(=O)NC(=O)C1)N1CC(=O)NC(=O)C1 (stereo not given) | inactive |
| OCC(F)(F)F | inactive |
| C=CC(=O)OCC(CO)(COCC(COC(=O)C=C)(COC(=O)C=C)COC(=O)C=C)COC(=O)C=C | 2.4 µM (active) |
| CCN(CC)CCOc1ccc(C(O)(Cc2ccc(Cl)cc2)c2ccc(C)cc2)cc1 (stereo not given) | inactive |
| Cc1cccc2sc(N)nc12 | inactive |

| SMILES | Potency |
| --- | --- |
| O=C(O)c1c(Cl)cccc1Cl | inactive |
| CNS(=O)(=O)CCc1ccc2[nH]cc(C3CCN(C)CC3)c2c1 | inactive |
| c1cc2c3c(c1)ccc1cccc(c13)C2 | inactive |
| C=CCSCC1Nc2cc(Cl)c(S(N)(=O)=O)cc2S(=O)(=O)N1 (stereo not given) | inactive |
| O=c1[nH]cccc1O | inactive |
| CCCC(C(=O)OCCN(CC)CC)(c1ccccc1)c1ccccc1 | inactive |
| CN1CCN(c2c(F)cc3c(=O)c(C(=O)O)cn4c3c2SCC4)CC1 | inactive |
| C=CC(=O)OCCCCCCCCCC | inactive |
| CCN(CC)c1ccc(C(=C2C=CC(=[N+](CC)CC)C=C2)c2ccc(S(=O)(=O)O)cc2S(=O)(=O)[O-])cc1 | inactive |
| C=C(C)C(=O)OC1CC(C)CC(C)(C)C1 (stereo not given) | inactive |
| CCn1cc(C(=O)O)c(=O)c2cc(F)c(N3CCNCC3)cc21 | inactive |
| CN(C[C@@H](CC[N+]12CCC(C3CCCCC3)(CC1)CC2)c1ccc(Cl)c(Cl)c1)C(=O)c1cc(C(F)(F)F)cc(C(F)(F)F)c1 | 24.3 µM (active) |
| Cc1ccccc1N1CCN(CCc2nnc3n2CCCC3)CC1 | inactive |
| CCO[Si](CC)(OCC)OCC | inactive |
| NC(N)=NC(=O)Cc1c(Cl)cccc1Cl | inactive |
| CC(C)=CC(=O)O | inactive |
| CN1CCC(=C2c3ccccc3CC(=O)c3sccc32)CC1 | inactive |
| Cc1c(C)c([N+](=O)[O-])c(C(C)(C)C)c([N+](=O)[O-])c1C | inactive |
| CC(C)(O)C(=O)c1ccccc1 | inactive |
| O=C1C(=O)c2ccccc2C(O)=C1C1CCC(c2ccc(Cl)cc2)CC1 (stereo not given) | 13.3 µM (active) |
